Active and inactive are the calls of the source. Unless noted, how the calls were made is not given here.
Key:
[1] = tested on: XIP peptide (Xip251-270) binding; experiment: XIP fragment 251-270 binding compounds – biochemical, small-molecule microarray, fluorescence 635/667 nm, 0.1 µg/mL protein, primary screen (AID 1182); settings: fluorescent protein binding, 635 nm, higher = more signal, called active from +8 up or from −8 down
XIP peptide (Xip251-270) = experiment: compounds binding XIP fragment 251-270 – biochemical, small-molecule microarray, fluorescence 635/667 nm, 0.5 µg/mL protein, primary screen (AID 1183); settings: fluorescence 635 nm, higher = more signal
[2] = blood-stage malaria parasite viability loss – strain 3D7, DAPI fluorescence, 100 nL, primary screen (AID 1184);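 further: parasites grown inside human red blood cells in medium with human serum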; settings: P. falciparum 3D7 growth, 3 d, higher = more signal
[3] = biological target: Homeobox protein Hox-A13 (Mus musculus) (UniProt Q62424); experiment: disruptors of Hoxa13 oligonucleotide interaction – biochemical, fluorescence polarization, labeled oligonucleotide, primary screen (AID 1185); settings: Hoxa13:DNA binding, 15 min, higher = more signal, called active from +8 up or from −8 down
Sequence of Homeobox protein Hox-A13 (Mus musculus) (Q62424 whole entry, looked up): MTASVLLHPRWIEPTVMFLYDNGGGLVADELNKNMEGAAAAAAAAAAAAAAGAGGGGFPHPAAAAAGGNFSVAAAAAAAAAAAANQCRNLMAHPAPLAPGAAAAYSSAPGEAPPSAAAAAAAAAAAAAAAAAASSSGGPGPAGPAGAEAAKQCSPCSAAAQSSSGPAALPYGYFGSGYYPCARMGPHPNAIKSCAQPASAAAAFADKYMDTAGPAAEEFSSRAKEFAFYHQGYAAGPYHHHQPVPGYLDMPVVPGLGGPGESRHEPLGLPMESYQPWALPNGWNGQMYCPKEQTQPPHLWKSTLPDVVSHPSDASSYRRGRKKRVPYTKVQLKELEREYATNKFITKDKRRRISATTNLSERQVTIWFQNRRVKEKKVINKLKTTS

[4] = blockers of DNA damage checkpoint Chk1 activation – imaging, HeLa, hydroxyurea, phospho-Chk1 antibody, percent positive cells, primary screen (AID 1186); settings: hydroxyurea-induced phospho-Chk1 immunofluorescence imaging, higher = more signal
[5] = blockers of DNA damage checkpoint Chk1 activation – imaging, HeLa, hydroxyurea, phospho-Chk1 nuclear intensity, primary screen (AID 1187); settings: hydroxyurea-induced phospho-Chk1 immunofluorescence imaging, higher = more signal

Compound	composite z-score [1]	composite z-score (XIP peptide (Xip251-270))	z-score [2]	z-score [3]	z-score [4]	z-score [5]
C=C(COC)/C(=C/C[C@@H](OC(=O)c1ccncc1)c1ccc(OCCO)cc1)c1cnc2ccccc2c1	0.39 (inactive)	0.595	-2.93	-5.37 (inactive)	-0.0998 (inactive)	0.349 (inactive)
COCCOC(=O)N1C(=O)[C@@]2(c3cc(C#CC4=CCCCC4)ccc31)[C@H](c1ccc(O)cc1)N1[C@H](c3ccccc3)[C@H](c3ccccc3)OC(=O)[C@H]1[C@@H]2C(=O)Nc1nc2ccccc2s1	0.863 (inactive)	0.843	-1.32	1.05 (inactive)	0.0256 (inactive)	0.125 (inactive)
C=CC[C@]1(C(=O)N(C)C)N=C(c2ccc(OCCCO)cc2)O[C@H]1c1ccccc1N=[N+]=[N-]	0.845 (inactive)	0.382	-1.8	-3.37 (inactive)	-0.22 (inactive)	-0.0961 (inactive)
CC(C)(C)OC(=O)CC[C@]1(C(=O)NCCN2CCOCC2)N=C(c2ccc(OCCCO)cc2)O[C@H]1c1ccccc1N=[N+]=[N-]	0.716 (inactive)	0.864	-1.73	-4.1 (inactive)	0.0695 (inactive)	0.234 (inactive)
COc1ccc(C(O)C2C=CC3C(=O)N(C)C(=O)C3N2N2CCCCC2)cc1 (stereo unspecified)	0.568 (inactive)	0.37	-0.0513	-4.16 (inactive)	-1.52 (inactive)	-1.31 (inactive)
C=C(CCCC)C(=O)CC[C@@H](OC(=O)c1cccnc1)c1ccccc1OCCO	-0.451 (inactive)	-0.0138	-3.08	-3.61 (inactive)	-0.383 (inactive)	-0.227 (inactive)
COCCOC(=O)N1C(=O)[C@@]2(c3cc(C#CC4=CCCCC4)ccc31)[C@H](C(=O)N1CCN(c3ncccn3)CC1)[C@H]1C(=O)O[C@H](c3ccccc3)[C@H](c3ccccc3)N1[C@@H]2c1ccc(O)cc1	0.481 (inactive)	0.685	-1.29	0.446 (inactive)	0.247 (inactive)	0.0658 (inactive)
CCCCN1CC=CC23O[C@@H]4C=CCOC(=O)[C@@H]4[C@H]2C(=O)N(C(C)CO)[C@@H]3C1=O (stereo partly specified)	-0.161 (inactive)	-1.06	1	-5.05 (inactive)	-0.525 (inactive)	-0.392 (inactive)
C=CCOC(=O)[C@@H]1[C@H]2C(=O)O[C@H](c3ccccc3)[C@H](c3ccccc3)N2[C@H](c2ccc(OCCOC(=O)[C@H]3C[C@H]4C(=O)N[C@@H](CCCC[N+](C)(C)C)C(=O)N4[C@H]3c3ccc(O)cc3)cc2)[C@@]12C(=O)Nc1ccc(I)cc12	0.708 (inactive)	0.873	-1.16	-0.103 (inactive)	-0.655 (inactive)	-0.636 (inactive)
[N-]=[N+]=Nc1ccccc1[C@H]1OC(c2ccc(OCCCO)cc2)=N[C@@]1(CCS(=O)(=O)c1ccccc1)C(=O)N1CCCCC1	0.154 (inactive)	0.755	-2.19	-1.18 (inactive)	-0.483 (inactive)	-0.458 (inactive)
CCOC(=O)C1=C[C@@H](c2ccccc2)N(S(=O)(=O)c2ccc(C)cc2)[C@H]1c1cccc(Cl)c1	0.526 (inactive)	0.803	-2.03	0.587 (inactive)	0.289 (inactive)	0.284 (inactive)
CC(C)c1ccc(NN2C(C(O)c3ccco3)C=CC3C(=O)N(c4ccccc4)C(=O)C32)cc1 (stereo unspecified)	0.938 (inactive)	0.849	-0.107	-3.14 (inactive)	-0.881 (inactive)	-1.03 (inactive)
C=C(/C=C/CNS(=O)(=O)c1ccc(C)cc1)[C@H](O)[C@H]1CCCN1S(=O)(=O)c1ccccc1[N+](=O)[O-]	-0.121 (inactive)	0.729	-2.04	-5.58 (inactive)	-0.0778 (inactive)	0.181 (inactive)
C=CC[C@@]12N=C(c3ccc(OCCCO)cc3)O[C@@H]1c1ccccc1N(CCS(=O)(=O)c1ccccc1)C2=O	2.13 (inactive)	0.767	-2.01	-2.38 (inactive)	-0.641 (inactive)	-0.295 (inactive)
CC(=O)n1cc(C(O)C2C=CC3C(=O)N(c4ccccc4)C(=O)C3N2Nc2ccccc2)c2ccccc21 (stereo unspecified)	0.853 (inactive)	-0.515	-0.4	-3.42 (inactive)	0.863 (inactive)	0.355 (inactive)
CCCNC(=O)[C@@]1(c2ccc([N+](=O)[O-])cc2)CC(=O)N(C2CCCCC2)[C@@H]1c1ccc(CO)cc1I	0.423 (inactive)	0.845	-1.66	-5.34 (inactive)	-0.0439 (inactive)	0.329 (inactive)

Compound	composite z-score [1]	composite z-score (XIP peptide (Xip251-270))	z-score [2]	z-score [3]	z-score [4]	z-score [5]
Cc1c(NC(=O)/C(C#N)=C/C=C/c2ccccc2[N+](=O)[O-])c(=O)n(-c2ccccc2)n1C	4.09 (inactive)	0.552	-0.758	-3.54 (inactive)	0.432 (inactive)	0.721 (inactive)
O=C1OCC=C[C@H]2OC34C=CCN(Cn5nnc6ccccc65)C(=O)[C@H]3N(CCCCCCO)C(=O)[C@@H]4[C@@H]12 (stereo partly specified)	-0.231 (inactive)	-0.714	-0.508	-4.69 (inactive)	0.197 (inactive)	0.521 (inactive)
Cc1ccc(S[C@]2(C(=O)NCCN3CCOCC3)CC(=O)N(Cc3ccccc3C(F)(F)F)[C@@H]2c2ccc(CO)cc2I)cc1	0.109 (inactive)	0.895	-0.701	-3.32 (inactive)	0.354 (inactive)	0.873 (inactive)
Cc1ccc(S[C@]2(C(=O)NC(C)C)CC(=O)N(Cc3ccccc3C(F)(F)F)[C@@H]2c2ccc(CO)cc2I)cc1	0.136 (inactive)	0.582	-1.14	-1.9 (inactive)	0.0101 (inactive)	0.293 (inactive)
CN(C)C(=O)[C@@]1(Cc2ccccc2N=[N+]=[N-])COC(c2ccc(OCCCO)cc2)=N1	0.472 (inactive)	0.605	-1.8	-5.84 (inactive)	-0.408 (inactive)	-0.362 (inactive)
COc1ccc([Si](C)(C)[C@H]2[C@H](CCn3cc(CCO)nn3)O[C@@]3(C(=O)N(Cc4ccc(N5C(=O)c6cccc7cccc5c67)cc4)c4ccccc43)[C@@H]2C)cc1	0.146 (inactive)	0.625	-2.28	-3.7 (inactive)	-0.771 (inactive)	-0.923 (inactive)
CN(C)CCCNC(=O)[C@@]1(C)c2ccccc2C(=O)N(Cc2cc(C(F)(F)F)cc(C(F)(F)F)c2)[C@H]1c1ccc(CO)cc1	0.23 (inactive)	-0.987	-1.27	-2.7 (inactive)	-0.0172 (inactive)	-0.0753 (inactive)
NC(N)=NCc1cn(CCc2c[nH]c3ccccc23)nn1	1.35 (inactive)	0.937	0.743	-2.09 (inactive)	0.568 (inactive)	-0.248 (inactive)
CC(C)(C)N1CC=CC23O[C@@H]4C=CCOC(=O)[C@@H]4[C@H]2C(=O)N(CCCO)[C@@H]3C1=O (stereo partly specified)	-0.466 (inactive)	-0.825	-1.87	-3.12 (inactive)	-0.263 (inactive)	-0.327 (inactive)
O=C1c2ccccc2[C@](Cc2ccccc2I)(C(=O)NCCN2CCOCC2)[C@H](c2ccc(CO)cc2)N1Cc1ccccc1	0.198 (inactive)	0.67	-0.74	-5.76 (inactive)	-0.0525 (inactive)	-0.321 (inactive)
CC(C)CN1C(=O)[C@@]2(c3ccc([N+](=O)[O-])cc3)CC(=O)N(CC34CC5CC(CC(C5)C3)C4)[C@@H]2c2ccc(CO)cc21	0.141 (inactive)	-0.0737	-1.14	0.944 (inactive)	0.016 (inactive)	-0.164 (inactive)
COC(=O)[C@@]1(Cc2ccccc2)[C@H]2c3cc(C(=O)N4CCCC4)n(Cc4ccsc4Br)c3C[C@H]2CN1C(=O)c1ccccc1	0.427 (inactive)	0.77	-1.16	-3.29 (inactive)	0.17 (inactive)	0.498 (inactive)
[N-]=[N+]=NCc1ccccc1C[C@@]1(C(=O)NCCN2CCOCC2)N=C(c2ccc(OCCCO)cc2)O[C@@H]1c1ccccc1N=[N+]=[N-]	1.51 (inactive)	0.767	-2.75	-2.44 (inactive)	-0.402 (inactive)	-0.753 (inactive)
COc1ccc([Si](C)(C)[C@H]2[C@H](CC(=O)N3Cc4ccccc4C[C@H]3CO)O[C@@]3(C(=O)N(Cc4cccc(N5CCCCC5=O)c4)c4ccccc43)[C@@H]2C)cc1	0.573 (inactive)	0.743	-1.62	-3.09 (inactive)	-0.507 (inactive)	-0.35 (inactive)
CCOC(=CC(=O)OC)CC(O)c1cccc(Cl)c1 (stereo unspecified)	2.68 (inactive)	0.893	-0.368	-3.53 (inactive)	-0.119 (inactive)	0.219 (inactive)

Reference: PubChem BioAssay
